Results: the supplement of paper PMC8728848
The sample as a whole holds a higher share of the strongest signals than the screen did.

Columns and labels:
Assay in all cases: glycan array binding signal (z-score within array); higher = stronger binding
Details in all cases: glycan notation: IUPAC condensed, linker removed
[1] = molecular target: GalNAc(b1-4)GlcNAc(b1-2)Man(a1-3)[GalNAc(b1-4)GlcNAc(b1-2)Man(a1-6)]Man(b1-4)GlcNAc(b1-4)GlcNAc
Method in brief: (§1)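 Negative Z-scores can be read as non-binding. The Z-score is calculated within each array and then averaged across arrays of one protein sequence at different concentrations or buffers and across linkers. Arrays, 3228 in all, were curated from the Consortium for Functional Glycomics database and kept only where the protein sequence was available.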

[2] = molecular target: GlcNAc(b1-2)Man(a1-3)[GlcNAc(b1-4)][GlcNAc(b1-2)Man(a1-6)]Man(b1-4)GlcNAc(b1-4)GlcNAc
Method in brief: as §1

[3] = molecular target: GlcNAc(b1-3)Gal(b1-4)Glc
Method in brief: as §1

[4] = molecular target: GlcNAc(b1-3)Gal(b1-4)GlcNAc
Method in brief: as §1

[5] = molecular target: GlcNAc(b1-3)Gal(b1-4)GlcNAc(b1-2)Man(a1-3)[GlcNAc(b1-3)Gal(b1-4)GlcNAc(b1-2)Man(a1-6)]Man(b1-4)GlcNAc(b1-4)GlcNAc
Method in brief: as §1

[6] = molecular target: GlcNAc(b1-3)Gal(b1-4)GlcNAc(b1-3)Gal(b1-4)GlcNAc(b1-2)Man(a1-3)[GlcNAc(b1-3)Gal(b1-4)GlcNAc(b1-3)Gal(b1-4)GlcNAc(b1-2)Man(a1-6)]Man(b1-4)GlcNAc(b1-4)GlcNAc
Method in brief: as §1

[7] = molecular target: GlcNAc(b1-3)Gal(b1-4)GlcNAc(b1-6)[GlcNAc(b1-3)Gal(b1-3)]GalNAc
Method in brief: as §1

[8] = molecular target: Man(a1-2)Man(a1-3)[Man(a1-2)Man(a1-6)]Man(a1-6)[Man(a1-2)Man(a1-2)Man(a1-3)]Man
Method in brief: as §1

[9] = molecular target: Man(a1-3)[Man(a1-6)]Man(b1-4)GlcNAc(b1-4)[Fuc(a1-6)]GlcNAc
Method in brief: as §1

[10] = molecular target: Neu5Ac(a2-3)Gal(b1-3)GlcNAc(b1-2)[Neu5Ac(a2-3)Gal(b1-3)GlcNAc(b1-4)]Man(a1-6)[Neu5Ac(a2-3)Gal(b1-3)GlcNAc(b1-2)Man(a1-3)]Man(b1-4)GlcNAc(b1-4)GlcNAc
Method in brief: as §1

[11] = molecular target: Neu5Ac(a2-3)Gal(b1-4)GlcNAc(b1-2)Man
Method in brief: as §1

[12] = molecular target: Neu5Ac(a2-3)Gal(b1-4)GlcNAc(b1-3)Gal(b1-4)GlcNAc(b1-2)Man(a1-3)[Neu5Ac(a2-3)Gal(b1-4)GlcNAc(b1-3)Gal(b1-4)GlcNAc(b1-2)Man(a1-6)]Man(b1-4)GlcNAc(b1-4)GlcNAc
Method in brief: as §1

[13] = molecular target: Neu5Ac(a2-3)Gal(b1-4)GlcNAc(b1-3)Gal(b1-4)GlcNAc(b1-3)[Neu5Ac(a2-3)Gal(b1-4)GlcNAc(b1-3)Gal(b1-4)GlcNAc(b1-6)]GalNAc
Method in brief: as §1

[14] = molecular target: Neu5Ac(a2-3)Gal(b1-4)[Fuc(a1-3)]GlcNAc(b1-2)Man
Method in brief: as §1

[15] = molecular target: Neu5Ac(a2-6)Gal(b1-4)GlcNAc(b1-2)Man(a1-3)[GlcNAc(b1-2)Man(a1-6)]Man(b1-4)GlcNAc(b1-4)GlcNAc
Method in brief: as §1

[16] = molecular target: Neu5Ac(a2-6)Gal(b1-4)GlcNAc(b1-2)Man(a1-6)Man(b1-4)GlcNAc(b1-4)GlcNAc
Method in brief: as §1

[17] = molecular target: Neu5Ac(a2-6)Gal(b1-4)GlcNAc(b1-3)Gal(b1-4)GlcNAc(b1-2)Man(a1-3)[Neu5Ac(a2-6)Gal(b1-4)GlcNAc(b1-3)Gal(b1-4)GlcNAc(b1-2)Man(a1-6)]GalNAc
Method in brief: as §1

[18] = molecular target: Neu5Ac(a2-6)Gal(b1-4)GlcNAc(b1-3)Gal(b1-4)GlcNAc(b1-3)[Neu5Ac(a2-6)Gal(b1-4)GlcNAc(b1-3)Gal(b1-4)GlcNAc(b1-6)]GalNAc
Method in brief: as §1

[19] = molecular target: Neu5Ac(a2-6)Gal(b1-4)GlcNAc(b1-3)Gal(b1-4)[Fuc(a1-3)]GlcNAc(b1-3)Gal(b1-4)[Fuc(a1-3)]GlcNAc
Method in brief: as §1

[20] = molecular target: Neu5Ac(a2-6)GalNAc
Method in brief: as §1

[21] = molecular target: Neu5Ac(a2-6)GalNAc(b1-4)GlcNAc6S
Method in brief: as §1

[22] = molecular target: Neu5Ac(a2-8)Neu5Ac(a2-3)Gal(b1-4)Glc
Method in brief: as §1

[23] = molecular target: Neu5Ac(a2-8)Neu5Ac(a2-8)Neu5Ac(a2-8)Neu5Ac(a2-3)[GalNAc(b1-4)]Gal(b1-4)Glc
Method in brief: as §1

[24] = molecular target: Neu5Ac(b2-6)GalNAc
Method in brief: as §1

[25] = molecular target: Neu5Ac9Ac(a2-3)Gal(b1-3)GlcNAc
Method in brief: as §1

[26] = molecular target: Neu5Gc(a2-6)Gal(b1-4)GlcNAc
Method in brief: as §1

[27] = molecular target: Neu5Gc(a2-6)GalNAc
Method in brief: as §1

[28] = molecular target: Neu5Gc(a2-8)Neu5Gc(a2-3)Gal(b1-4)GlcNAc
Method in brief: as §1

B1: Aap lectin (Staphylococcus epidermidis) (protein)
chain: VNLNYSSPFMSLLSMPADSSSNNTKNTIDIPPTTVKGRDNYDFYGRVDIESNPTDLNATNLTRYNYGQPPGTTTAGAVQFKNQVSFDKDFDFNIRVANNRQSNTTGADGWGFMFSKKDGDDFLKNGGILREKGTPSAAGFRIDTGYYNNDPLDKIQKQAGQGYRGYGTFVKNDSQGNTSKVGSGTPSTDFLNYADNTTNDLDGKFHGQKLNNVNLKYNASNQTFTATYAGKTWTATLSELGLSPTDSYNFLVTSS
[1]
  glycan array binding signal (z-score): 3.29
[2]
  glycan array binding signal (z-score): -0.698
[3]
  glycan array binding signal (z-score): 0.941
[4]
  glycan array binding signal (z-score): -0.278
[5]
  glycan array binding signal (z-score): 0.543
[6]
  glycan array binding signal (z-score): 3.83
[7]
  glycan array binding signal (z-score): -0.968
[8]
  glycan array binding signal (z-score): -0.858
[9]
  glycan array binding signal (z-score): -0.887
[10]
  glycan array binding signal (z-score): -0.885
[11]
  glycan array binding signal (z-score): -0.335
[12]
  glycan array binding signal (z-score): -0.87
[13]
  glycan array binding signal (z-score): -0.88
[14]
  glycan array binding signal (z-score): -0.708
[15]
  glycan array binding signal (z-score): -0.88
[16]
  glycan array binding signal (z-score): -0.806
[17]
  glycan array binding signal (z-score): -0.905
[18]
  glycan array binding signal (z-score): 2.93
[19]
  glycan array binding signal (z-score): -0.333
[20]
  glycan array binding signal (z-score): -0.816
[21]
  glycan array binding signal (z-score): -1.16
[22]
  glycan array binding signal (z-score): -0.83
[23]
  glycan array binding signal (z-score): -0.444
[24]
  glycan array binding signal (z-score): -0.527
[25]
  glycan array binding signal (z-score): 0.704
[26]
  glycan array binding signal (z-score): -0.275
[27]
  glycan array binding signal (z-score): -0.523
[28]
  glycan array binding signal (z-score): 1.51
